High-throughput results as filed in PubChem BioAssay.
Pf growth 48h: P. falciparum growth inhibition at 48 hours (one generation) | P. falciparum luciferase growth in erythrocytes, 48 h | Potency, µM (doses to about 28.7 µM), most hits filed as inhibitors | 310,000 tested, 5.9% active; active = well fitted inhibition curve with a large enough effect; inconclusive = small, poorly fitted or top-dose-only effect, or another doubt; inactive = no such curve, though single readings can be large or run the other way
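In quantitative HTS format, infected erythrocytes bearing luciferase-reporter parasites were treated for a single generation at 37 C. Luminescence after adding detection reagent served as the growth measure.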
SARS PLP yeast: SARS-CoV PLP inhibition in yeast. S. cerevisiae expressing SARS-CoV PLpro, growth rescue. Potency, µM (top dose mostly 32.9 µM), usual class: activators. 330,000 tested, 0.19% active. AID 485353; also: nearly all actives have a fitted effect of over 55% in size
NS1 inh: inhibitors of influenza NS1 protein function. Potency, µM (doses to about 46.1 µM). 270,000 tested, 0.4% active. AID 2326; also: actives are rising curves; nearly all actives have a fitted effect of over 50% in size
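A cell-based growth assay was used: compounds that relieve NS1-induced slow growth of budding yeast raise OD600. Assay medium was yeast nitrogen base with ammonium sulphate and -URA supplement, pH 6.0, with 2% galactose.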
Pf growth 96h: P. falciparum growth inhibition at 96 hours; P. falciparum luciferase reporter growth, 96 h; Potency, µM (top dose mostly 28.7 µM), hits mostly inhibitors; 320,000 tested, 6.9% active; AID 504834; active = well fitted inhibition curve with a large enough effect; inconclusive = small, poorly fitted or top-dose-only effect, or another doubt; inactive = no such curve, though single readings can be large or run the other way
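Parasite growth measured via integrated firefly luciferase reporter in P. falciparum. Infected erythrocytes at 2% hematocrit, 0.05% parasitemia final were treated 96 hours at 37 C under 5% CO2, and luminescence was read.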
A number is an active result; . = inactive; ? = inconclusive; / = no result shown; [ ] = another dose, or the depositor's remark. In the library only some 10% were active in any assay of this set; here they are far more common. Unless noted, calls follow the shape of the full dose curve.

SMILES	Pf growth 48h	SARS PLP yeast	NS1 inh	Pf growth 96h
O=S(=O)(c1ccc2c(c1)OCCO2)N1CCC(n2nnc3cc(C(F)(F)F)ccc32)CC1	13µM	.	?	.
COc1ccc(CNC(=O)c2cc3ccccc3o2)cc1OC	.	.	.	13µM
COc1ccc(N(CC(=O)NCc2cccnc2)S(=O)(=O)c2ccc(C)c([N+](=O)[O-])c2)cc1	.	.	.	?
O=C(COC(=O)C1CC1)Nc1c(Cl)cccc1C(F)(F)F	.	.	/	.
Cc1c(CCOC(=O)CC23CC4CC(CC(C4)C2)C3)sc[n+]1Cc1ccccc1	7.4µM	.	.	?
O=C(CCN1C(=O)C2CC=CCC2C1=O)Nc1nccs1 (stereo not drawn)	.	?	.	.
CCc1cccc(CC)c1NC(=O)CN1CCN(c2ccccc2)CC1	.	7.1µM	.	.
CCN1CCN(C(=O)C2CCN(S(=O)(=O)c3ccc(Br)cc3)CC2)CC1	.	.	.	?
CCc1nc(SCC(=O)NC2CC2)c2c(C)c(C)sc2n1	.	.	.	4.65µM
COc1ccc(C)cc1NC(=O)CSc1ccc(-c2ccccn2)nn1	?	.	.	9.3µM
Cc1ccc(C)c(S(=O)(=O)N2CCN(C(=O)[C@@H]3CCCN3C(=O)c3cccs3)CC2)c1	?	.	/	.
O=C1CCCN1c1ccc(N2CCCC2=O)cc1	.	.	.	2.1µM
N#Cc1cnn2c(C(F)(F)F)cc(-c3ccccc3)nc12	10µM	.	.	.
CCCCn1c(=O)[nH]c(=O)c2c1nc(-c1ccc(-c3ccc(F)cc3)o1)n2C	.	.	.	.
COc1ccc(CCC(C)NC(=O)CCc2ccccc2)c(OC)c1 (stereo not drawn)	9.3µM	.	.	?
O=C(O)[C@H]1C[C@@H](CP(=O)(O)O)CCN1	.	/	/	.
Cc1nc2ccc(C(=O)N/N=C/c3cc([N+](=O)[O-])ccc3O)cc2[nH]1	.[5.75 µM]	.	/	.
COc1cc(/C=C(\C#N)c2ccccn2)ccc1OCc1ccccc1Cl	1.9µM	.	.	2.3µM
CC1CCN(S(=O)(=O)c2ccc(C(=O)NNC(=O)C3CC3)cc2)CC1	.	.	.	.
COc1ccc(/C=N/N(C(C)=O)c2nc(-c3ccc(C)cc3)cs2)cc1	?	.	.	?
Oc1ccc(/C=N/Nc2ccnc3cc(Cl)ccc23)c(O)c1O	?	.	.	?
CCc1ccccc1NC(=S)N=Nc1c(O)n(C)c2ccc(S(=O)(=O)N3CCOCC3)cc12	3.3µM	.	?	1.9µM
COc1cccc(CNC(=O)Cc2ccc(NC3=NC4CS(=O)(=O)CC4S3)cc2)c1 (stereo not drawn)	.	.	.	?
Cc1cc2c(cc1C)CSC(c1ccc3ccccc3c1O)SC2	9.3µM	.	.	?
COc1ccc(-c2csc(N(CCCN(C)C)C(=O)c3ccc(Br)cc3)n2)cc1	?	.	.	?
SMILES	Pf growth 48h	SARS PLP yeast	NS1 inh	Pf growth 96h
CN(C)c1cccc(C(=O)NCc2ccc(Cl)cc2)c1	4.15µM	.	.	.
COCCNC(=O)CCc1c(C)nc2c(-c3ccc(F)cc3)c(C)nn2c1C	/	.	.	13µM
O=c1[nH]c2cc3c(cc2cc1C(c1nnnn1Cc1ccccc1)N1CCCCCC1)OCCO3 (stereo not drawn)	/	.	.	?
O=C(CCc1cn2ccccc2n1)NC1CCCc2c1cnn2-c1ccccc1F (stereo not drawn)	.	.	.	13µM
Cc1ccc(C(c2nnnn2C(C)(C)C)N(Cc2ccco2)Cc2cccs2)cc1 (stereo not drawn)	13.1µM	.	.	/
C/C=C/c1cc(CN2CCN(c3ccc(OC)cc3)CC2)c(O)c(OC)c1	1.47µM	.	/	?
N#Cc1c(NC(=O)CSC2=NCCS2)sc2c1CCCC2	?	.	.	2.33µM
O=C(NCc1ccc(Cl)cc1)C1CCCN1C(=O)Nc1ccccc1 (stereo not drawn)	.	.	.	?
CCOC(=O)C1CCCN(c2ccc(NC(=O)c3snc4c(=O)[nH]c(C)nc34)cc2)C1 (stereo not drawn)	?	.	.	0.93µM
CNC(=S)Nc1ccc(Cc2ccncc2)cc1	.	.	.	.
CCc1cccc(NC(=O)C2CCCN2C(=O)Nc2ccc(C)cc2)c1 (stereo not drawn)	.	.	.	.
N/C(=N\OC(=O)c1ccc(=O)n(Cc2ccc(Cl)cc2)c1)c1ccccn1	11.7µM	.	/	13.1µM
CN(C)c1ccc(C(=O)c2ccccc2)cc1	/	.	.	.
